# Data taken from the supplement of paper PMC9135407.
# Where “and” joins values, the source holds several entries; their conditions need not be identical. Equal entries are not always repeated. Structures can show the parent of a compound that is named as a salt. In all, about 5,800 compounds went through this assay and about 620 (11%) showed activity. The sample as a whole holds a higher share of actives than the screen did. Values without a mark were called inactive.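 How the source made its calls: active = score above a cut-off or among the top three wells of a plate; in these data no inactive exceeds 0.85.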
# Tested on: primary human hepatic stellate cells (donor 1)
# Experiment: scaled lipid accumulation score (0 = DMSO-like, 1 = nortriptyline-like); higher = stronger HSC inactivation (lipid re-accumulation), active = hit call of the paper
# Conditions: 48 h
# [1] = library stock concentration: 80 uM
# [2] = library stock concentration: 400 uM
# [3] = library stock concentration: 2 mM
# [4] = library stock concentration: 10 mM
# [5] = library stock concentration: 3.33 mM
# [6] = library stock concentration: 1 mM
compound,measurement,setting,value
CC[C@@H]1C(=O)N(C)c2cnc(Nc3ccc(C(=O)N[C@H]4CC[C@H](N5CCN(CC6CC6)CC5)CC4)cc3OC)nc2N1C(C)C [Volasertib],scaled lipid accumulation score,[1],0.154
same,scaled lipid accumulation score,[2],0.358
same,scaled lipid accumulation score,[3],0.451
COc1cc(C(=O)NC2CCN(C)CC2)ccc1Nc1ncc2c(n1)N(C1CCCC1)C(C)CC(=O)N2C (centres undefined),scaled lipid accumulation score,[1],≤ 0
same,scaled lipid accumulation score,[2],≤ 0
same,scaled lipid accumulation score,[3],0.177
same,scaled lipid accumulation score,[4],0.428
COc1cc(C(=O)NC2CCN(C)CC2)ccc1Nc1ncc2c(n1)N(C1CCCC1)CCC(=O)N2C(C)C,scaled lipid accumulation score,[1],≤ 0
same,scaled lipid accumulation score,[2],≤ 0
same,scaled lipid accumulation score,[3],0.132
CC(=O)Nc1cccc(-n2c(=O)n(C3CC3)c(=O)c3c(Nc4ccc(I)cc4F)n(C)c(=O)c(C)c32)c1,scaled lipid accumulation score,[1],≤ -0.009
same,scaled lipid accumulation score,[2],≤ -0.003
same,scaled lipid accumulation score,[3],0.049
same,scaled lipid accumulation score,[5],≤ 0
same,scaled lipid accumulation score,[4],≤ 0 and 0.058
O=C(N/N=C/c1ccc(O)c(O)c1)c1cc2ccccc2cc1O [Dynasore],scaled lipid accumulation score,[5],≤ -0.009
same,scaled lipid accumulation score,[4],0.182
"CN=C(N)NCCC[C@H](N)C(=O)O [L-Ornithine, N5-[imino(methylamino)methyl]-[CAS]]",scaled lipid accumulation score,[4],≤ 0
O=C(O[C@H]1[C@H](Oc2ccccc2COC(=O)C2(O)C=CCCC2=O)O[C@H](CO)[C@@H](O)[C@@H]1O)c1ccccc1 (some centres undefined),scaled lipid accumulation score,[4],≤ 0
COc1cccc(OC)c1OCCNCC1COc2ccccc2O1 (centres undefined) [WB-4101 hydrochloride],scaled lipid accumulation score,[4],0.182
COc1cccc(OC)c1OCCNCC1COc2ccccc2O1 (centres undefined) [WB 4101 hydrochloride],scaled lipid accumulation score,[4],0.337
CCCCC[C@@H](O)/C=C/[C@H]1[C@H](C/C=C\CCCC(=O)O)[C@H](O)C[C@@H]1O [ent-Prostaglandin F2.alpha.],scaled lipid accumulation score,[6],≤ 0
CCOC(=O)/C=C/[C@H](CC(C)C)NC(=O)[C@H](CO)NC(=O)[C@@H](NC(=O)c1cccc(O)c1C)C(C)C,scaled lipid accumulation score,[6],≤ 0
C[C@@H]1C(=O)NC2=Nc3cccc(Cl)c3CN21 [Quazinone],scaled lipid accumulation score,[4],≤ 0
N=C1C=CC(=C(c2ccc(N)cc2)c2ccc(N)cc2)C=C1 [Pararosaniline pamoate],scaled lipid accumulation score,library stock concentration: 3 mM,0.375
same,scaled lipid accumulation score,[4],0.435
C=CC(=O)Nc1cccc(Nc2nc(NC3CCC(N(C)C)CC3)nc3c2ncn3C(C)C)c1 (centres undefined),scaled lipid accumulation score,[1],≤ 0
same,scaled lipid accumulation score,[2],≤ 0
same,scaled lipid accumulation score,[3],≤ 0
same,scaled lipid accumulation score,[4],0.782
CCCCC[C@H](O)/C=C/[C@H]1C=CC(=O)[C@@H]1CCCCCCC(=O)OCC [Prostaglandin A1 ethyl ester],scaled lipid accumulation score,[6],≤ 0
NC(N)=O,scaled lipid accumulation score,[4],≤ 0
same,scaled lipid accumulation score,library stock concentration: 33.3 mM,≤ 0
CC/C=C\C/C=C\C/C=C\C/C=C\CCCCC(=O)O [Stearidonic Acid],scaled lipid accumulation score,[6],≤ 0
C=C1C[C@H](O)[C@H](C/C=C\CCCC(=O)O)[C@H]1/C=C/C(=O)CCCCC [11-deoxy-11-methylene-15-keto Prostaglandin D2],scaled lipid accumulation score,[6],≤ 0
COc1cc(C(=O)N2CCC(N3CCN(C)CC3)CC2)ccc1Nc1ncc2c(n1)N(C)c1ccccc1C(=O)N2C [listing 1 of 2 here],scaled lipid accumulation score,[1],≤ 0
same,scaled lipid accumulation score,[2],0.015
same,scaled lipid accumulation score,[3],0.329
COc1cc(N2CCC(N)CC2)ccc1Nc1ncc(Cl)c(-c2c[nH]c3ccccc23)n1,scaled lipid accumulation score,[5],0.146
same,scaled lipid accumulation score,[4],0.238
COc1cc(N2CCC(N3CCN(C)CC3)CC2)ccc1Nc1ncc(Cl)c(-c2c[nH]c3ccccc23)n1 [listing 1 of 2 here],scaled lipid accumulation score,[1],0.057
same,scaled lipid accumulation score,[2],0.358
COc1cc(C(=O)N2CCC(N3CCN(C)CC3)CC2)ccc1Nc1ncc2c(n1)N(C)c1ccccc1C(=O)N2C [listing 2 of 2 here],scaled lipid accumulation score,[4],0.929 (active)
COc1cc(N2CCC(N3CCN(C)CC3)CC2)ccc1Nc1ncc(Cl)c(-c2c[nH]c3ccccc23)n1 [listing 2 of 2 here],scaled lipid accumulation score,[3],0.981 (active)
same,scaled lipid accumulation score,[4],0.967 (active)
COc1cc(N2CCN(C)CC2)ccc1Nc1ncc2c(n1)N(C)c1ccccc1C(=O)N2C,scaled lipid accumulation score,[1],0.087
same,scaled lipid accumulation score,[2],0.062
same,scaled lipid accumulation score,[3],0.241
same,scaled lipid accumulation score,[4],0.703
